This is part of a sample that, as a whole, favours compounds with a hit. Of some 83,000 tested, about 20% had one in any assay.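 Cells were grown in 96-well plates and exposed to the test compound at a single concentration for 48 hours; results are reported as percent growth, with values below 10 considered active.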 Unmarked numbers belong to inactive results. The source made the active and inactive calls.
System: SK-MEL-28 melanoma
Assay: NCI-60 one-dose screen, 48 h (100 = growth as untreated, 0 = no growth, -100 = all killed)
Conditions: 10 µM unless noted

| Compound | growth |
| --- | --- |
| COc1ccc2c(CCCCC(c3ccccc3)c3ccccc3)c3[n+](cc2c1OC)CCc1cc2c(cc1-3)OCO2 | -82.1% (active) |
| CCN1CCN(c2cc(C)nc(N(CCCNc3ccnc4cc(Cl)ccc34)Cc3ccc4c(c3)OCO4)n2)CC1 | -73.6% (active) |
| O=C(Nc1ccc(C(=O)Nc2ccc(C3=NCCCN3)cc2)cc1)Nc1ccc(C2=NCCCN2)cc1 | 105% |
| CCOC(=O)C1=C(C)N=C2Sc3cc(OC(F)(F)F)ccc3N2[C@H]1c1ccccn1 | 42.4% |
| Nc1c2c(c(O)c3c1=C(CO)C=N3)=NCCS2 | -79% (active) |
| C[C@@H](C[C@H](CCO)c1cc(C(F)(F)F)cc(C(F)(F)F)c1)c1ccc2ccccc2c1 | 86.7% |
| CN(N)c1nc2sc3c(c2c(=O)[nH]1)CCCC3 | 114% |
| Cc1cc(N(CCNc2ccnc3cc(Cl)ccc23)Cc2ccc3c(c2)OCO3)nc(N2CCN(C)CC2)n1 | -65.7% (active) |
| C[N+](C)(CCOC(c1ccccc1)c1ccccc1)CC(=O)OCc1ccccc1 | 106% |
| CC1(/C=N/NC(N)=S)NC(=O)NC1=O (stereo not drawn) | 117% |
| [2H]C1([2H])[C@H](C)O[C@H](C)C([2H])([2H])N1c1ccc(NC(=O)c2cccc(-c3ccc(OC(F)(F)F)cc3)c2C)cn1 | 89.2% |
| N#Cc1cc2[nH]c3ccc(OC(F)(F)F)cc3c2oc1=O | 93% |
| COc1ccc2c(c1OC)C(=O)O[C@@H]2[C@H]1c2c(c(C#CC#Cc3ccc(F)c(F)c3)c3c(c2OC)OCO3)CCN1C | 96.3% |
